# Abeta rescue: qHTS for compounds that reverse cellular toxicity of Amyloid beta (A-beta) peptide in yeast: Primary Screen; yeast expressing A-beta42, growth rescue, OD600, 48 h; response scale: 0% DMSO, 100% iron-clioquinol control; Potency, µM (series often up to 46.1 µM), actives largely listed as activators; 410,000 compounds, 0.063% hits; AID 1347071, 2019; further: nearly all actives have a fitted effect of over 55% in size
#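 Yeast A-beta toxicity model in growth medium with pinned compounds, 48 h at 30 C; growth read as absorbance at 600 nm. Normalized to FeCl3/clioquinol equimolar mix (positive) and DMSO (negative).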
# FUS yeast rescue: qHTS for Suppressors of FUS Proteinopathy: Primary screen using FUS-linked yeast assay. S. cerevisiae FUS-expressing, growth rescue, OD600, 24 h. Potency, µM (titrated, usually from 76.6 µM), actives largely listed as activators. 390,000 compounds, 0.24% hits. AID 1347120, 2019;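 further: plate controls were DMSO vehicle for no effect and reference control for full effect; nearly all actives have a fitted effect of over 55% in size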
#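 Quantitative HTS measuring growth restoration of FUS-toxic yeast. Galactose-induced cells (OD 0.005) were exposed 24hr at 30C to compounds at several concentrations, then absorbance at 600 nm was recorded.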
# TDP43 rescue: qHTS of TDP-43 Inhibitors. TDP-43 expressing yeast growth rescue, BacTiter-Glo, 24 h. Potency, µM (highest dose often 46.1 µM), for inactives: top-dose growth rescue (activation), hits mostly activators. 410,000 compounds, 1.8% hits. AID 652104, 2013; further: % of control where 0% means no effect; nearly all actives have a fitted effect of over 50% in size
#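 Growth rescue of TDP-43-toxic yeast measured as ATP luminescence (BacTiter-Glo). Cells grown to mid-log in raffinose, induced in galactose at OD600=0.02, exposed to compound 24 hr at 30 deg C.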
# aSyn yeast inh: qHTS of alpha-syn Inhibitors | Yeast expressing alpha-synuclein, growth rescue, BacTiter-Glo, 24 h | Potency, µM (series often up to 46.1 µM), inactives show top-dose growth rescue (activation), most hits filed as activators | 370,000 compounds, 0.14% hits; further: % of control where 0% means no effect; nearly all actives have a fitted effect of over 65% in size
#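 Screening used galactose-induced yeast with toxic alpha-synuclein levels, exposed to compound for 24 hr at 30 deg C. Cell growth, read with BacTiter-Glo luminescence, gave the measured signal.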
# Active calls of the source: *; i = inactive; ? = inconclusive; . = no result shown. This is a sample that favours compounds with a hit; in the whole collection about 2.1% have one here. The call rests on the fitted dose curve; in most records, active means well fitted curve in the direction sought with a large enough effect; inconclusive means small, poorly fitted or top-dose-only effect, or another doubt; inactive means no such curve, though single readings can be large; an effect the other way counts as inactive or inconclusive. Potency means the concentration at half of the fitted maximal effect.
SMILES,Abeta rescue,FUS yeast rescue,TDP43 rescue,aSyn yeast inh
Clc1ccccc1CN1CCN(c2ccccc2)CC1,i,i,-20.6%,0.6%
O=C1NCCOC(=O)[C@@H](Cc2ccc(F)cc2)CC/C=C/C[C@H]1CC(=O)N(CCO)Cc1ccccc1,i,i,19.4%,?
O=C(NC1CCCCCC1)c1ccc[nH]c1=S,i,i,?,-46.2%
COC(=O)C1=C(c2ccccc2OCc2ccccc2)C[C@@H]2CC[C@H]1N2C(=O)NCc1ccc(Cl)cc1,i,31.6µM*,?,12.8%
COC(=O)C1=C(c2ccc(S(C)(=O)=O)cc2)C[C@@H]2CC[C@H]1N2C(=O)NCc1ccc(F)cc1,i,i,6.1%,1.1%
O=[N+]([O-])c1cccc(O)c1,i,i,?,3.6%
O=c1c2ccccc2nc(-c2cccs2)n1-c1ccccc1,i,i,21.5%,2.1%
O=C(NCc1ccc2c(c1)CCN2C(=O)c1ccccc1)Nc1cccc(C(F)(F)F)c1,i,i,-32.2%,.
Cc1nc2cc([N+](=O)[O-])ccc2c(=O)n1-c1ccccc1[N+](=O)[O-],i,i,15.8µM*,12.0%
Cc1cc(/C=C/c2ccnc3ccccc23)ccc1N(CCCl)CCCl,.,.,.,3.2%
Cc1ccc(Cn2nnnc2CN2CCC(n3nnc4cc(C)ccc43)CC2)cc1,i,i,20µM*,2.1%
O=C(Oc1ccc([N+](=O)[O-])cc1)N1CCN(/[N+]([O-])=N/Oc2ccc([N+](=O)[O-])cc2[N+](=O)[O-])CC1,.,.,.,-49.3%
O=C1NCCOC(=O)[C@H](Cc2ccc(F)cc2)CC/C=C/C[C@@H]1CC(=O)N(CCO)Cc1ccccc1,i,?,13.2%,4.3%
COc1cccc(N2C(=O)/C(=C/c3ccc(C)o3)C(=O)NC2=S)c1,i,?,?,11.4%
CC(C)(Oc1ccc(Cl)cc1)C(=O)OCC(=O)N1CCN(c2ccccc2)CC1,i,i,14.1µM*,12.7%
COc1cccc(NP(=O)(Oc2ccc(Cl)cc2)Oc2ccc(Cl)cc2)c1,i,.,0.0%,12.5%
OC1CCC(Nc2ccn3nc(-c4cccc(OCc5ccccc5)c4)cc3n2)CC1 (stereo not drawn),i,?,35.5µM*,-20.1%
Nc1cccc(N=Cc2c(O)n(Cc3ccc(F)cc3)c(=O)[nH]c2=O)c1,i,11.2µM*,7.5%,-1.3%
CCn1nc(/C=C/c2ccccc2)nc2c(=O)n(C)c(=O)nc1-2,i,i,3.16µM*,-92.4%
COC(=O)C1=C(c2ccc(OC)c(OC)c2)C[C@@H]2CC[C@H]1N2C(=O)N1CCC(C)CC1,i,i,9.1%,0.5%
COc1ccc(S(=O)(=O)N(C)C[C@H]2OCCCC[C@@H](C)Oc3ccc(N(C)C)cc3C(=O)N([C@H](C)CO)C[C@@H]2C)cc1,i,i,8.6%,-0.8%
Nc1ccc(Br)cc1,i,i,-14.4%,0.4%
O=c1[nH]c(=O)n(Cc2ccc(F)cc2)c(O)c1C=Nc1ccc(Cl)cc1,i,i,-20.2%,-1.1%
O=S(=O)(c1ccccc1C(F)(F)F)N1CCN(c2ncnc3sccc23)CC1,i,i,12.6µM*,19.8%
Cc1c(C(=O)c2cccc3ccccc23)c2cccc3c2n1[C@H](CN1CCOCC1)CO3,i,i,25.1µM*,15.7%
SMILES,Abeta rescue,FUS yeast rescue,TDP43 rescue,aSyn yeast inh
COc1ccc(CC2NCC(O)C2OC(C)=O)cc1 (stereo not drawn),i,i,12.6µM*,?
COc1cc(C(=O)NCCSc2c(-c3ccccc3)[nH]c3ccccc23)cc(OC)c1OC,i,?,?,.
Cc1c(C(c2ccc(Cl)cc2Cl)c2c(O)c3ccccc3oc2=O)c(=O)n(-c2ccccc2)n1C (stereo not drawn),i,i,10µM*,3.0%
CC(=O)OCC1=C(C(=O)O)N2C(=O)[C@@H](NC(=O)CCC[C@@H](N)C(=O)O)[C@H]2SC1,.,.,.,-6.7%
CCC(=O)Nc1ccc(C(=O)OCc2ccccc2Cl)cc1,i,.,?,-25.1%
c1ccc(N2CCN(c3ncnc4c3nc3n4CCCCC3)CC2)cc1,i,i,14.1µM*,.
Oc1ccc(Cl)cc1Cc1ccccc1,i,i,14.1µM*,-9.5%
CCC(C)NC(=O)CCC(=O)OC1O[C@H]2OC3(C)CC[C@H]4[C@H](C)CCC(C1C)C24OO3 (stereo partly drawn),i,i,35.5µM*,-9.4%
COc1ccc2nc(N3CCN(C(=O)CS(=O)(=O)c4ccc(C)cc4)CC3)sc2c1,i,i,12.6µM*,.
O=C(C[C@H]1C=C[C@H](NC(=O)Nc2ccccc2F)[C@@H](CO)O1)NCc1ccc(-c2ccccc2)cc1,i,i,16.7%,?
Cc1oc(-c2ccccc2)nc1CN1C(=O)C(C)N=C(c2ccccc2F)c2cc(Cl)ccc21 (stereo not drawn),i,i,?,-28.6%
O=C(c1ccccc1Cl)N1CCC(c2nc3ccccc3s2)CC1,i,i,15.8µM*,.
O=C(O)C1(Br)CC12c1ccccc1-c1ccccc12 (stereo not drawn),i,.,12.6µM*,-0.8%
COC(=O)C1=C(c2ccc(OC(F)(F)F)cc2)C[C@@H]2CC[C@H]1N2C(=O)NC1Cc2ccccc2C1,i,?,35.5µM*,1.0%
C[C@]12CC[C@H](O)CC1=CC[C@@H]1[C@@H]2CC[C@]2(C)C(=O)CC[C@@H]12,i,i,15.8µM*,?
COC(=O)C1=C(c2ccc(F)cc2OCc2ccccc2)C[C@@H]2CC[C@H]1N2C(=O)NCc1ccc(Br)cc1,i,?,3.55µM*,11.7%
CCn1nc(-c2cccs2)nc2c(=O)n(C)c(=O)nc1-2,i,i,-93.5%,-73.0%
O=C1NCN(c2ccccc2)C12CCN(C(c1cc3ccccc3o1)c1nnnn1C1CCCCC1)CC2 (stereo not drawn),i,11.2µM*,26.4%,17.3%
C#CCCC[C@@H]1OC(=O)CNC(=O)C([C@@H](C)CC)NC(=O)[C@@H]2CCCN2C(=O)C([C@@H](C)CC)OC(=O)[C@H](Cc2ccccc2)N(C)C(=O)[C@H](C(C)C)NC(=O)C1(C)C (stereo partly drawn),i,7.94µM*,-7.2%,2.8%
Cc1nc(-c2cccc(CN(C)C(=O)Oc3ccc([N+](=O)[O-])cc3)c2)no1,i,i,12.6µM*,-17.8%
O=C(COc1ccc(Cl)cc1)N1CCN(Cc2ccccc2)CC1,i,i,-10.3%,2.3%
COc1cc(C=C2C(=O)NC(=O)NC2=O)ccc1OCc1ccc([N+](=O)[O-])cc1,i,i,11.2µM*,-5.8%
C=CCN1CC[C@]23c4c5ccc(O)c4O[C@@H]2/C(=N/N=C2\CC[C@@]4(O)C6Cc7ccc(O)c8c7[C@@]4(CCN6CC=C)[C@@H]2O8)CC[C@@]3(O)C1C5,.,.,.,-14.2%
COc1ccccc1NC(=O)Oc1cccc(OC(=O)c2ccccc2)c1,i,i,?,0.8%
CCCCCCCCN1C(=O)[C@H](CC(=O)N2CCCCC2)C[C@@]2(C(=O)OCC)CCCC=C12,i,?,-42.1%,?
COC(=O)C1=C(c2ccc(OC(F)(F)F)cc2)C[C@@H]2CC[C@H]1N2C(=O)NCCNC(C)=O,i,i,7.7%,-7.8%
